# Data from publication PMC11062922 (Nature Chemical Biology, 2023).
# Like-named read-outs stand apart in the source and are kept apart here.
# Columns and labels:
# Set-up in all cases: species or system human, MV4-11 + K-562 + COLO205 + SK-N-BE2 + OVCAR-8
# [1] = test system: MAPK10; conditions: read-out: apparent Kd, n = 1
# [2] = test system: MAPK8; conditions: read-out: apparent Kd, n = 1
# [3] = test system: STK16; conditions: read-out: apparent Kd; compound concentrations:100 nM and 1000 nM (sheet 'Samples'); n = 1
# [4] = test system: CSNK1A1; conditions: read-out: apparent Kd, n = 1
# [5] = test system: CSNK1D; conditions: read-out: apparent Kd, n = 1
# [6] = test system: PKN2; conditions: read-out: apparent Kd, n = 1
# [7] = test system: PRKACA; conditions: read-out: apparent Kd, n = 1
# [8] = test system: PRKACB; conditions: read-out: apparent Kd, n = 1
# [9] = test system: PRKCQ; conditions: read-out: apparent Kd, n = 1
# [10] = test system: ROCK2; conditions: read-out: apparent Kd, n = 1
# [11] = test system: PIK3CD; conditions: read-out: apparent Kd, n = 1
# [12] = test system: MARK2; conditions: read-out: apparent Kd; compound concentrations:100 nM and 1000 nM (sheet 'Samples'); n = 1
# [13] = test system: PRKAA1; conditions: read-out: apparent Kd, n = 1
# [14] = test system: PRKCA; conditions: read-out: apparent Kd, n = 1
# [15] = test system: RPS6KB1; conditions: read-out: apparent Kd; compound concentrations:100 nM and 1000 nM (sheet 'Samples'); n = 1
# [16] = test system: STK3; conditions: read-out: apparent Kd, n = 1
# [17] = test system: TNIK; conditions: read-out: apparent Kd, n = 1
# [18] = test system: ERCC2; conditions: read-out: apparent Kd, n = 1
# [19] = test system: FER; conditions: read-out: apparent Kd, n = 1
# [20] = test system: PIP4K2C; conditions: read-out: apparent Kd, n = 1
# [21] = compound concentrations:100 nM and 1000 nM (sheet 'Samples')
structure (smiles),measurement,setting,value
CC(C)Oc1ccc2c(-c3ccnc(Nc4ccc(N5CCN(C)CC5)cc4)n3)cnn2n1 [GW696155X],potency estimated from few doses,[1]; [21],1250 nM
same,potency estimated from few doses,[2]; [21],352 nM
same,potency estimated from few doses,[3],39.2 nM
NCC(NC(=O)c1cc(-c2cn[nH]c2)c(-c2ccnc3[nH]ccc23)s1)c1ccccc1.NCC(NC(=O)c1cc(-c2cn[nH]c2)c(-c2ccnc3[nH]ccc23)s1)c1ccccc1.O=C(O)C(F)(F)F.O=C(O)C(F)(F)F (stereo not drawn) [GSK1325775A],potency estimated from few doses,"[4]; compound concentrations: 100 nM and 1000 nM (sheet 'Samples'), CATDS: 3.28567634973949E-2",1500 nM
same,potency estimated from few doses,"[5]; compound concentrations: 100 nM and 1000 nM (sheet 'Samples'), CATDS: 2.89439417277669E-2",2450 nM
same,potency estimated from few doses,"[6]; compound concentrations: 100 nM and 1000 nM (sheet 'Samples'), CATDS: 3.8123557619569197E-2",949 nM
same,potency estimated from few doses,"[7]; compound concentrations: 100 nM and 1000 nM (sheet 'Samples'), CATDS: 4.90722253933666E-2",503 nM
same,potency estimated from few doses,"[8]; compound concentrations: 100 nM and 1000 nM (sheet 'Samples'), CATDS: 4.09510310832654E-2",782 nM
same,potency estimated from few doses,"[9]; compound concentrations: 100 nM and 1000 nM (sheet 'Samples'), CATDS: 3.02069836024773E-2",2040 nM
same,potency estimated from few doses,"[10]; compound concentrations: 100 nM and 1000 nM (sheet 'Samples'), CATDS: 0.17011597804612999",47.4 nM
CS(=O)(=O)Nc1cccc(-c2ccc3c(NC(=O)C4CC4)n[nH]c3c2)c1 [SB-742864],potency estimated from few doses,"[11]; compound concentrations: 100 nM and 1000 nM (sheet 'Samples'), CATDS: 0.40980617743007602",162 nM
CNc1cc(-c2ccc3c(N)n[nH]c3c2)nc(N)n1 [GSK2224810A],potency estimated from few doses,[4]; [21],2450 nM
same,potency estimated from few doses,[11]; [21],83.4 nM
Cc1n[nH]c2cc(Nc3ccnc(Nc4cccc(CN5CCOCC5)c4)n3)ccc12 [GW682569X],potency estimated from few doses,"[2]; compound concentrations: 100 nM and 1000 nM (sheet 'Samples'), CATDS: 8.8519756402374403E-2",1870 nM
same,potency estimated from few doses,"[11]; compound concentrations: 100 nM and 1000 nM (sheet 'Samples'), CATDS: 0.35370860335397603",121 nM
O=C(O)C(F)(F)F.O=c1[nH]ccc2nc(N[C@@H]3CCNC3)nc(Nc3cc(Cl)cc(Cl)c3)c12 [GSK2188764A],potency estimated from few doses,[12],535 nM
same,potency estimated from few doses,[13]; [21],799 nM
same,potency estimated from few doses,[14]; [21],905 nM
same,potency estimated from few doses,[9]; [21],2080 nM
same,potency estimated from few doses,[15],1520 nM
same,potency estimated from few doses,[16]; [21],847 nM
same,potency estimated from few doses,[17]; [21],1270 nM
O=C1N=C(NCc2cccs2)O/C1=C\c1ccc2ncccc2c1 [RO4624208-000],potency estimated from few doses,"[17]; compound concentrations: 100 nM and 1000 nM (sheet 'Samples'), CATDS: 4.4189138056131998E-2",2330 nM
CS(=O)(=O)CCn1c(=O)c(Oc2ccc(F)cc2F)cc2cnc(NC3CCOCC3)nc21 [RO5027956-000],potency estimated from few doses,[18]; [21],317 nM
same,potency estimated from few doses,[19]; [21],431 nM
same,potency estimated from few doses,[1]; [21],127 nM
same,potency estimated from few doses,[2]; [21],1130 nM
same,potency estimated from few doses,[20]; [21],462 nM
same,potency estimated from few doses,[13]; [21],1210 nM
same,potency estimated from few doses,[7]; [21],2090 nM
same,potency estimated from few doses,[8]; [21],977 nM
same,potency estimated from few doses,[9]; [21],998 nM
Cl.Cn1cc(C2=C(c3c4n(c5ccccc35)CCNC4)C(=O)NC2=O)c2ccccc21 [RO0318365-001],potency estimated from few doses,"[18]; compound concentrations: 100 nM and 1000 nM (sheet 'Samples'), CATDS: 7.4045119432564296E-2",696 nM
same,potency estimated from few doses,"[19]; compound concentrations: 100 nM and 1000 nM (sheet 'Samples'), CATDS: 6.02044843999179E-2",1060 nM
same,potency estimated from few doses,"[14]; compound concentrations: 100 nM and 1000 nM (sheet 'Samples'), CATDS: 4.6045234882761202E-2",2150 nM
same,potency estimated from few doses,"[9]; compound concentrations: 100 nM and 1000 nM (sheet 'Samples'), CATDS: 7.9846572084882106E-2",607 nM
CN(C)c1ccc2c(c1)/C(=C/Nc1ccc(S(N)(=O)=O)cc1)C(=O)N2 [GW416469X],potency estimated from few doses,"[11]; compound concentrations: 100 nM and 1000 nM (sheet 'Samples'), CATDS: 0.23489654545894101",138 nM
same,potency estimated from few doses,"[16]; compound concentrations: 100 nM and 1000 nM (sheet 'Samples'), CATDS: 7.8286215558842895E-2",1330 nM
Cl.Cn1c(=O)c(Cc2ccccc2F)cc2cnc(NC3CCOCC3)nc21 [RO3305377-001],potency estimated from few doses,"[18]; compound concentrations: 100 nM and 1000 nM (sheet 'Samples'), CATDS: 3.95504986982557E-2",299 nM
same,potency estimated from few doses,"[19]; compound concentrations: 100 nM and 1000 nM (sheet 'Samples'), CATDS: 3.5160978159500297E-2",361 nM
same,potency estimated from few doses,"[1]; compound concentrations: 100 nM and 1000 nM (sheet 'Samples'), CATDS: 2.2981904071827101E-2",800 nM
same,potency estimated from few doses,"[20]; compound concentrations: 100 nM and 1000 nM (sheet 'Samples'), CATDS: 1.61438790686462E-2",2170 nM
same,potency estimated from few doses,"[13]; compound concentrations: 100 nM and 1000 nM (sheet 'Samples'), CATDS: 2.1062710392343101E-2",980 nM
same,potency estimated from few doses,"[8]; compound concentrations: 100 nM and 1000 nM (sheet 'Samples'), CATDS: 1.8562598651845501E-2",1370 nM
O=C(Nc1n[nH]c2nc(-c3ccccc3O)ccc12)C1CC1 [SB-711880],potency estimated from few doses,[12],2380 nM
same,potency estimated from few doses,[16]; [21],483 nM
same,potency estimated from few doses,[17]; [21],1150 nM
CCn1c(-c2nonc2N)nc2cncc(C(=O)N3CC[C@H](N)C3)c21.Cl [SB-772077-B],potency estimated from few doses,[6]; [21],73.8 nM
same,potency estimated from few doses,[7]; [21],790 nM
same,potency estimated from few doses,[14]; [21],826 nM
same,potency estimated from few doses,[10]; [21],11.6 nM
same,potency estimated from few doses,[15],93.8 nM
Cc1cc(NC(=O)c2cccc(NC(=O)/C=C/CN(C)C)c2)ccc1Nc1nccc(-c2cccnc2)n1 [JNK-IN-7],potency estimated from few doses,[5]; [21],1190 nM
same,potency estimated from few doses,"[2]; compound concentrations: 100 nM and 1000 nM (sheet 'Samples'), CATDS: 0.361738634517147",10.7 nM
Nc1nccc(-c2ccc3c(N)n[nH]c3c2)n1 [GSK1034945A],potency estimated from few doses,[12],1440 nM
COc1ccc(Nc2nccc(NCCNC(=O)Nc3cc(C)ccc3C)n2)cc1 [GSK1379899A],potency estimated from few doses,"[4]; compound concentrations: 100 nM and 1000 nM (sheet 'Samples'), CATDS: 3.9039606822866203E-2",2320 nM
same,potency estimated from few doses,"[18]; compound concentrations: 100 nM and 1000 nM (sheet 'Samples'), CATDS: 4.8239081355384503E-2",1270 nM
same,potency estimated from few doses,"[19]; compound concentrations: 100 nM and 1000 nM (sheet 'Samples'), CATDS: 5.8591090270846503E-2",821 nM
same,potency estimated from few doses,"[11]; compound concentrations: 100 nM and 1000 nM (sheet 'Samples'), CATDS: 0.14570623002858099",175 nM
COc1cccc(C2=C(c3c(C)n(C)c4ccccc34)C(=O)NC2=O)c1 [RO3300167-000],potency estimated from few doses,"[16]; compound concentrations: 100 nM and 1000 nM (sheet 'Samples'), CATDS: 0.106754068539186",824 nM
